Assay results as given in PubChem BioAssay.

What was measured:
[1] = target: Tumor necrosis factor receptor superfamily member 10B (Homo sapiens) (UniProt O14763); assay: viability loss of caspase-8 NB7 cells with TRAIL – with/without TRAIL, luminescence panel, confirmation (AID 651596); conditions: NB7 neuroblastoma + caspase-8, TRAIL sensitization, NB7 Caspase-8, with TRAIL, mean of runs, at 10 µM, stronger effect = higher value
[2] = as above; conditions: NB7 neuroblastoma + caspase-8, without TRAIL, NB7 Caspase-8, without TRAIL, mean of runs, at 10 µM

Sequence of Tumor necrosis factor receptor superfamily member 10B (Homo sapiens) (O14763 whole entry, looked up): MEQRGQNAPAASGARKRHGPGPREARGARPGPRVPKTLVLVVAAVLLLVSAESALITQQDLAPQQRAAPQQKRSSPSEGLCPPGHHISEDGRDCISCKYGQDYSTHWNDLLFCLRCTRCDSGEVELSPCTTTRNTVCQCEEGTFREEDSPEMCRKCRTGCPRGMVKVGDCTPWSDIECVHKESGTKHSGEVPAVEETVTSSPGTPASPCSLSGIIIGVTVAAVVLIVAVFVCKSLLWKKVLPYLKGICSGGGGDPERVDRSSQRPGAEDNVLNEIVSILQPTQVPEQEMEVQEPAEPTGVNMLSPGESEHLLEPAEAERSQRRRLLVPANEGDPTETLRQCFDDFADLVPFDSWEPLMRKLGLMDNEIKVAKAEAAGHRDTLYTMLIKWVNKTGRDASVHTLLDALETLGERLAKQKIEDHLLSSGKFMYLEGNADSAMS

Row | SMILES | activity [1] [%] | activity [2] [%]
1 | c1ccc2c(c1)COc1c3cc4c(cc3nn1-2)OCO4 | 67.7 | 53.8
2 | CN1CCN(C(=O)C2=NOC3(C2)C(=O)Nc2ccccc23)CC1 (stereo unspecified) | -0.15 | 70.2
3 | Cc1cccc(N2CCN(C(=S)Nc3ccc4nc(N5CCN(C)CC5)cc(C)c4c3)CC2)c1C | 98 | 99.2
4 | COc1ccc(CC(N)c2csc(NC(=O)Nc3cccc(C(F)(F)F)c3)n2)cc1 (stereo unspecified) | 39.6 | 87
5 | Cc1ccccc1C(=O)Nc1ccc2c(c1)OCCO2 | 61.1 | 63.2
6 | Cc1ccc(C(=O)Nc2ncc(C)s2)s1 | 80.2 | 79
7 | O=C(Nc1nc2cc3c(cc2s1)OCCO3)c1cccs1 | 66.6 | 64.6
8 | Cc1ccc(-c2nn3c(C)nnc3c3ccccc23)cc1S(=O)(=O)NCc1ccccc1 | 48.2 | 51.6
